Data as given in PubChem BioAssay (NCATS).
Results filed as inconclusive are left out. A call without a number means that no potency is given here. Calls of active or inactive are those of the source. Calls follow the shape of the dose curve; as a rule, active = well fitted inhibition curve with a large enough effect; inconclusive = small, poorly fitted or top-dose-only effect; inactive = no such curve, though single readings can be large or run the other way.

biological target: Tumor susceptibility gene 101 protein (Homo sapiens) (UniProt Q99816); test: qHTS Assay for Iinhibitors of HIV-1 Budding by Blocking the Interaction of PTAP/TSG101: Hit Validation (AID 651600); details: PTAP peptide/TSG101 UEV interaction, biochemical assay; series mostly up to 57.5 µM; also: nearly all actives have a fitted effect of over 70% in size
Sequence (Q99816 whole entry, looked up, the tested form may be a part): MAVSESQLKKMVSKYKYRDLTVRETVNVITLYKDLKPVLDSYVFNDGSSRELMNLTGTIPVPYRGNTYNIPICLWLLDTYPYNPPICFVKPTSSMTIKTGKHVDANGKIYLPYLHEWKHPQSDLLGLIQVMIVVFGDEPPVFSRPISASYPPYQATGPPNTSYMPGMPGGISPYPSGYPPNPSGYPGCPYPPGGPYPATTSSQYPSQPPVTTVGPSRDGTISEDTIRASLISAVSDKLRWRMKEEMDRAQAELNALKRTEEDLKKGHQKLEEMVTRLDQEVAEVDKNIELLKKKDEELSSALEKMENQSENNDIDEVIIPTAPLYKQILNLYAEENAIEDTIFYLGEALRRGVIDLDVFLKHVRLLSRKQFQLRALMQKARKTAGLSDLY
Procedure, shortened: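 FITC-PTAP peptide (50 nM final) binding to Tsg101 binding domain (10 uM final) was measured by polarization after 20 min at r.t. with compounds, in 10 mM HEPES pH 7.5 buffer with 0.15 M NaCl and 0.01% Tween 20.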
Potency is read from the fitted curve at half-maximal effect.

SMILES | Potency
COc1ccc2c(C=Nc3c(C)n(C)n(-c4ccccc4)c3=O)c(O)n(Cc3ccco3)c(=O)c2c1 | 29.1 µM (active)
N#Cc1c(SCC(=O)Nc2nc3ccc(Br)cc3s2)sc2c(O)cc(=O)[nH]c12 | inactive
CN1CC=C2C(C#N)=C(N)C(C#N)(C#N)[C@H](c3ccoc3)[C@H]2C1 | inactive
O=[N+]([O-])c1cc(Br)cc(/C=N/n2cnnc2)c1O | inactive
CCCN1CCN(S(=O)(=O)c2cn(C)nc2C)CC1 | inactive
CC1(C)CC(=O)C2=C(C1)OC(N)=C(C#N)C2c1cc2c(cc1[N+](=O)[O-])OCO2 (stereo not given) | inactive
Cc1cc(Br)ccc1NC(=O)c1sc2nc3n(c(=O)c2c1C)CCCC3 | inactive
Cc1ccc(NC(=S)Nc2ccc3nc(-c4ccccn4)c(-c4ccccn4)nc3c2)cc1C | inactive
CC(=O)c1cccc(-n2nnnc2SCC(=O)Nc2cc(C)on2)c1 | inactive
CCCCn1c(SCC(=O)c2cc(OC)ccc2OC)nc2cc(S(N)(=O)=O)ccc21 | inactive
Cn1c(=O)c(NCCc2ccccc2)c2c3c(cccc31)C(=O)c1ccccc1-2 | 2.59 µM (active)
CC(=O)n1c(C=Nc2ccc(Cl)cc2)c(O)c2ccccc21 | 16.3 µM (active)
COc1ccccc1N1C(C)=CC(=C(C#N)c2nc3ccccc3s2)C=C1C | 25.9 µM (active)
CCOc1cc(/C=C(\C#N)c2nc(-c3cccs3)c(NC(C)=O)s2)ccc1O | inactive
Cn1c2ccc(F)cc2c2nc3ccccc3nc21 | inactive
CC(C)(C)c1ccc(C2C3=C(CCCC3=O)NC3=C2C(=O)c2ccccc23)cc1 (stereo not given) | inactive
Cc1ccc(OC(=O)c2ccc3nc(C)sc3c2)cc1 | inactive
CC1(C)CC(=O)C2=C(C1)OC(N)=C(C#N)[C@@H]2c1ccccc1[N+](=O)[O-] | inactive
CC(=O)Nc1ccc(S(=O)(=O)Nc2nc3n(n2)C(c2ccccc2)C=C(c2ccc(Cl)cc2)N3)cc1 (stereo not given) | inactive
O=C1Nc2ccc(Cl)cc2C12Nc1ccccc1-c1nnc(SCc3ccccc3F)nc1O2 (stereo not given) | inactive

SMILES | Potency
CC(C)c1nnc(N2C(=O)C(O)=C(C(=O)c3cccs3)C2c2ccccc2)s1 (stereo not given) | 8.19 µM (active)
COc1ccc(OC)c(S(=O)(=O)Nc2cc3c(cc2C)n(C)c(=O)c(=O)n3C)c1 | inactive
Oc1oc(-c2ccccc2)nc1C=Nc1cccc2ccccc12 | inactive
CCN(CC)C(=O)CSc1nnc2nnc3cc(OC)ccc3n12 | 29.1 µM (active)
Cc1ccc(C2C=C(c3ccccc3)Nc3nc(NS(C)(=O)=O)nn32)cc1 (stereo not given) | inactive
CCOC(=O)Cn1c(=O)c(-c2cc(Br)ccc2N)nc2ccccc21 | inactive
CN1CC=C2C(C#N)=C(N)C(C#N)(C#N)C(Cc3ccccc3)C2C1 (stereo not given) | inactive
C1=C(c2ccc(-c3ccccc3)cc2)Nc2ncnn2C1c1ccco1 (stereo not given) | inactive
COc1ccc(C2C(C(=O)c3cccs3)=C(O)C(=O)N2c2nnc(C)s2)cc1OC (stereo not given) | 6.51 µM (active)
COc1ccc(C2C(C(=O)c3cccs3)=C(O)C(=O)N2c2nncs2)cc1 (stereo not given) | 20.6 µM (active)
CS(=O)(=O)Nc1nc2n(n1)C(c1ccccc1)C=C(c1ccc(Br)cc1)N2 (stereo not given) | 32.6 µM (active)
Cc1cccc(NC(=S)NCCC(c2ccccc2)c2ccccc2)c1 | inactive
CN1CCc2c(sc3c2C(=O)NC(c2ccccn2)N3)C1 (stereo not given) | 18.3 µM (active)
COc1cccc2c1C(=O)c1c(O)c3c(c(O)c1C2=O)C[C@](O)(C(C)=O)C[C@H]3O[C@@H]1C[C@@H](N)[C@@H](O)[C@@H](C)O1 | 14.6 µM (active)
Fc1ccc(C2=CC(c3ccco3)n3ncnc3N2)cc1 (stereo not given) | inactive
COc1ccc(-n2nc(C(=O)Nc3ccc(OC)c(OC)c3)c3c4ccccc4n(C)c3c2=O)cc1 | inactive
Cc1ccc(C2C=C(c3ccc(Cl)cc3)Nc3nc(NS(=O)(=O)c4ccccc4)nn32)cc1 (stereo not given) | inactive
Cc1ccc(N2C(=O)C3C(C(=O)c4ccccc4)=NN(c4ccccc4)C3C2=O)cc1 (stereo not given) | inactive
COc1ccc(CCn2c(=N)c(S(=O)(=O)c3ccc(Cl)cc3)cc3c(=O)n4ccccc4nc32)cc1 | 6.51 µM (active)
COc1ccc(/C=C2/N=C(c3cccs3)OC2=O)cc1OC(C)C | inactive
